Source: PubChem BioAssay AID651820 (National Center for Advancing Translational Sciences (NCATS), 2012)
About 12,000 (3.5%) of roughly 340,000 compounds were called active. Not shown: some 18% with an inconclusive outcome. Many of the other results were omitted from the sample, so actives are more common in it than they were. More than one record can exist for a structure, and the calls need not agree. Values without a mark were called inactive. Calls follow the shape of the dose curve; as a rule, active = well fitted inhibition curve with a large enough effect; inconclusive = small, poorly fitted or top-dose-only effect, or another doubt; inactive = no such curve, though single readings can be large or run the other way.

Assay: qHTS Assay for Inhibitors of Hepatitis C Virus (HCV)
Conditions: Huh7.5.1 HCVcc-Cre infection, luciferase reporter, 44 h; series mostly up to 41.8 µM; activity change, negative = inhibition: at the top concentration
Outline: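 HCVcc-Cre virus at an moi near 0.5 was added right after compound to cells cultured 4 h from seeding (1,000 cells/well). Luciferase activity was determined 44 h later, 15 min after substrate addition at RT.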
% is scaled to controls: 0 for no effect and ±100 for the full control effect; potency is read from the fitted curve at half-maximal effect.

| SMILES | activity change, negative = inhibition | Potency |
| --- | --- | --- |
| O=C(COC(=O)c1ccc2c(c1)OCCO2)NCc1ccccc1Cl | -1.28% |  |
| CCCCCCCCCCCCN1[C@@H](CC(C)=O)c2cc(F)cc(F)c2S1(=O)=O | 7.87% |  |
| O=C(CN1C2=NCCN2c2ccccc21)c1cccs1 | -31.7% |  |
| CN(C(=O)COC(=O)CCCc1c[nH]c2ccccc12)c1c(N)n(Cc2ccccc2)c(=O)[nH]c1=O | -6.59% |  |
| O=C1/C(=C/c2ccc(F)cc2)SC(=S)N1CCCC(=O)N1CCCCC1CCO (configuration not stated) |  | 11.2 µM (active) |
| CCOc1ccc2nc(N(CCCN(C)C)C(=O)c3ccc(C(=O)c4ccccc4)cc3)sc2c1 | -29.8% |  |
| CC1(C)Cc2cccc(OCC(=O)N3CCN(c4ccc([N+](=O)[O-])cc4)CC3)c2O1 |  | 10 µM (active) |
| CCc1cc2c(SCC(=O)Nc3ncc(Cl)c(C)c3Cl)ncnc2s1 | -1.3% |  |
| Cc1ccc(NC(=O)CN2CCc3ccccc3C2)cc1 | -2.8% |  |
| O=C(CN1CCOCC1)Nc1ccccc1 | -2.17% |  |
| Cc1cccc(C(=O)NCCCN(C)CCCNC(=O)c2cccc(C)c2)c1 | -16.5% |  |
| COc1cc(OC)cc(-c2c(-c3cccs3)c3cc(-c4ccc(OC)nc4)ccc3n2C)c1 | -8.98% |  |
| Nc1ccc(Oc2ccc(Cl)cc2)cc1 |  | 7.94 µM (active) |
| O=c1c2ccccc2nc2n1C(CSCc1ccccc1)CS2 (configuration not stated) |  | 14.1 µM (active) |
| Cn1c(=O)c2c(nc(NCc3ccccc3)n2CC(N)=O)n(C)c1=O | 9.34% |  |
| O=C1c2ccccc2[C@@H]2C[C@@H](O)[C@H](Nc3ccccc3Cl)CCN12 | -5.58% |  |
| CCOc1ccc(-c2nc(N)ncc2-c2ccccc2OC)c(O)c1 | -9.58% |  |
| CCN1CCN(c2c(Cl)cccc2NC(=O)c2ccc(Br)o2)CC1 | -19.6% |  |
| CC1CC2=C(CC1/C=N/NC(N)=S)C(C)(C)CCC2 (configuration not stated) |  | 6.31 µM (active) |
| N[C@@H](Cc1ccccc1)C(=O)N1CCOCC1 | 1.81% |  |
| O=C(NC1CCCCC1)c1ccc2c(=O)n(CC3CCCO3)c(=O)[nH]c2c1 (configuration not stated) | 10.9% |  |
| COc1ccc(OC)c(-c2csc(NC(=O)COC(=O)C3CC3)n2)c1 |  | 10 µM (active) |
| CCOC(=O)CCCN1CC(O)=C(c2nc3ccccc3s2)C1=N | -7.47% |  |
| O=C(Cn1cnc2c(OCc3ccccc3)ncnc21)NCCCn1ccnc1 | 5.21% |  |
| CCOc1ccc(-c2n[nH]c(C)c2-c2ccccn2)c(O)c1 | -17.4% |  |
| NC1=NC(c2ccc([N+](=O)[O-])cc2)N(c2ccc(F)cc2)C(N)=N1 (configuration not stated) | 10.2% |  |

| SMILES | activity change, negative = inhibition | Potency |
| --- | --- | --- |
| O=C(Nc1cccc(Cl)c1)C1CCCN(c2cnccn2)C1 (configuration not stated) | 7% |  |
| Cc1ccccc1C(=O)N1CCN(c2ccc(NC(=O)c3cccs3)cc2)CC1 |  | 11.2 µM (active) |
| O=C1OC[C@@H]2CCCN2C(=O)[C@H](CC(=O)N(CCO)Cc2ccccc2)C/C=C\CC[C@@H]1Cc1ccc(F)cc1 | 6.22% |  |
| CSc1ccc(S(=O)(=O)NC2CCCCC2)cc1 | 15.8% |  |
| COc1cccc(NS(=O)(=O)c2ccc(-c3coc(C)n3)cc2)c1 | -9.58% |  |
| CCCC[C@@H]1CN=C(N)N1CCc1cccc(F)c1 | 10.7% |  |
| CCOc1cc(C(=S)N2CCOCC2)ccc1OS(=O)(=O)c1ccc(Br)cc1 |  | 10 µM (active) |
| O=C(NCc1cccnc1)c1cc(S(=O)(=O)N2CCOCC2)c(Cl)cc1Cl | 10.9% |  |
| Cc1nc2ccccc2c(=O)n1-c1ccc(F)c(NC(=O)c2cccs2)c1 | -0.715% |  |
| CCn1c(SCC(=O)Nc2ccc(Br)cc2)nc2sc3c(c2c1=O)CCN(C)C3 |  | 4.47 µM (active) |
| CC(=O)Nc1cccc(Nc2nc(-c3cccs3)nc3ccccc23)c1 |  | 11.2 µM (active) |
| COc1cccc(C(O)c2nc3ccccc3n2C)c1 (configuration not stated) | 11.2% |  |
| CC(Nc1nc(N2CCCC2)nc2ccccc12)c1ccccc1 (configuration not stated) |  | 10 µM (active) |
| O=C(Nc1ccc2ccccc2c1[N+](=O)[O-])c1ccccc1 | -0.234% |  |
| CN1CCN(S(=O)(=O)c2cccc(C(=O)N3CCc4ccccc43)c2)CC1 | 21% |  |
| CCOc1ccc(S(=O)(=O)N2CCN(C(=S)NCC3CCCO3)CC2)cc1 (configuration not stated) | -4.09% [at 8.37 µM] |  |
| COC(=O)c1ccc(SCc2ccccc2)nc1 | 4.39% |  |
| O=C(Nc1ccc(N2CCOCC2)cc1)c1ccc2c(c1)OCO2 | -29.1% |  |
| Cc1cc(Nc2ccc(N3CCOCC3)cc2)c2cccc(C)c2n1 | -9.69% |  |
| CCCCN1C(N)=NC[C@@H]1CC1CCCCC1 | 17% |  |
| CCOC(=O)c1cc(Sc2ccccc2N)cc(C(=O)OCC)n1 | -19.6% |  |
| Cn1c(=N)n(CC(O)c2cccs2)c2ccccc21 (configuration not stated) | -5.72% |  |
| CC(Sc1nnc(-c2cccs2)n1C1CC1)C(=O)NCC1CCCO1 (configuration not stated) | 20.4% |  |
| CN(CC(=O)Nc1ccc(F)cc1)CC(=O)N1CCCCC1 | -1.19% |  |
| O=C(NC(=O)c1ccccc1)NC(=O)c1ccccc1 | 10.5% |  |
| COc1ccccc1-n1cnc2cc(NS(=O)(=O)c3ccccc3)ccc21 |  | 22.4 µM (active) |

| SMILES | activity change, negative = inhibition | Potency |
| --- | --- | --- |
| CCCCC[C@@H]1C=C(C(=O)O)[C@H](c2ccc(C#N)cc2)N1S(=O)(=O)c1ccc(C)cc1 | -5.15% |  |
| CCn1cc(/C=C2/SC(=S)NC2=O)c(C)n1 | -23.4% |  |
| Cc1ccc(-c2csc(C(C#N)=C(O)CN3CCN(C(=O)c4ccco4)CC3)n2)cc1 | 6.31% |  |
| c1ccc(Cc2cc[n+](Cc3ccccc3)cc2)cc1 | 20.7% |  |
| COc1ccc(OC)c(CNC(=O)Cn2nc(C)c3c(C)n(-c4ccc(C)cc4)nc3c2=O)c1 |  | 3.98 µM (active) |
| CN(C)c1ccc(CSc2ccccc2)cc1 | 8.39% |  |
| COc1ccc(-c2c(C#Cc3ccccc3)c3ccccc3n2C)cc1 | -1.44% |  |
| CCN(Cc1ccccc1)S(=O)(=O)c1cc2c3c(c1)CCN3C(=O)CC2 | 18.5% |  |
| CC1(C)CC(N2CCN(C(c3ccccc3)c3ccccc3)CC2)=CC(=[N+]2CCCCC2)C1 |  | 3.16 µM (active) |
| CC(=O)c1ccc2c(c1)c1ccccc1n2CC(C)C |  | 2.51 µM (active) |
| CN(CC(=O)Nc1ccc(Cl)c(C(F)(F)F)c1)C(=O)CCC(=O)c1ccccc1 |  | 11.2 µM (active) |
| CCN(CC)S(=O)(=O)c1ccc(N(C)CCc2ccc(OC)c(OC)c2)nc1 | -23.1% |  |
| O=C(CC1Sc2ccccc2NC1=O)NNc1ccc(Cl)c(Cl)c1 (configuration not stated) | -2.07% |  |
| Cc1ccc(-c2nn(-c3ccccc3)cc2C(=O)NCCCN2CCCC2=O)cc1 | 1.07% |  |
| O=[N+]([O-])c1ccc(N2CCOCC2)cc1 | 9.72% |  |
| COc1cccc(C=CC(=O)C=CC=Cc2ccccc2)c1 | 0.583% |  |
| O=C(CCNC(=O)c1ccccc1Cl)NN=Cc1ccco1 | 16% |  |
| COc1cccc(Oc2ccc(N)cc2)c1 | -21.4% |  |
| O=C1OC(Cc2ccccc2)C(c2ccccc2)C1=O (configuration not stated) | 25.4% |  |
| Clc1nc(NC2CCCC2)nc(N2CCOCC2)n1 |  | 14.1 µM (active) |
| CC(NC(=O)c1cccc(S(=O)(=O)N2CCc3ccccc3C2)c1)c1ccco1 (configuration not stated) | 16.5% |  |
| O=C(Nc1ccc(F)cc1)C(=O)c1cn(CC(=O)N2CCOCC2)c2ccccc12 | 2.94% |  |
| Cc1ccc(-n2nc3cc(Cl)c(NC(=O)c4ccco4)cc3n2)cc1 | -13.6% |  |
| COc1ccc(Cl)cc1NC(=O)CN1CCN(C(=O)N2CCOCC2)CC1 | -13.9% |  |
| CC(C)COc1ccc(C(=O)NNC(=O)CCC(=O)c2cccs2)cc1 | 1.77% |  |
| CCCCn1c(SCC(=O)NCCc2ccc(OC)c(OC)c2)nc2c1c(=O)n(C)c(=O)n2C | -4.19% |  |

| SMILES | activity change, negative = inhibition | Potency |
| --- | --- | --- |
| CCCCCC(O)c1cccc(OCc2ccc3ccccc3n2)c1 (configuration not stated) | 0.332% [at 8.37 µM] | 14.1 µM (active) |
| Cc1cc(Cl)ccc1OCCCC(=O)NCc1ccncc1 | -2.45% |  |
| O=C(/C=C/c1cccc([N+](=O)[O-])c1)OCC(=O)N1CCOCC1 | -1.47% |  |
| CNS(=O)(=O)c1ccc(C(=O)NCC(=O)NCCc2ccc3c(c2)OCCO3)cc1 | -10.8% |  |
| CCOC(=O)c1c(C)[nH]c(C)c1S(=O)(=O)N(C)CC(=O)Nc1ccccc1C | 26.1% |  |
| O=C(OCCOCn1cc(Br)c(=O)[nH]c1=O)c1ccccc1 | 7.07% |  |
| COc1ccc(S(=O)(=O)N2CCCCCC2)cc1C(=O)N(C)Cc1cccc(OC)c1OC | 1.99% |  |
| CCOc1ccc(NC(=O)Nc2cc(C)on2)cc1 | 0.646% |  |
| Cn1nc(C(=O)OCC(=O)N(Cc2ccccc2)C(C)(C)C)c2ccccc2c1=O | -24.2% |  |
| COc1ccc(S(=O)(=O)N2CCN(C(=S)NCC3CCCO3)CC2)cc1OC (configuration not stated) | -3% |  |
| COc1cccc(CC(=O)OCC(=O)NCc2ccc3c(c2)OCO3)c1 | 15.7% |  |
| CCN1C[C@@H]2[C@@H]3C(=O)N(Cc4ccccc4)C(=O)[C@@H]3[C@](Cc3ccccc3)(C(=O)OC)N2C1=NC1CCCCC1 | 11.2% [at 8.37 µM] |  |
| COc1cc2c(cc1OC)CN(C(C)C(=O)Nc1cccc(S(=O)(=O)N3CCOCC3)c1)CC2 (configuration not stated) | -7.17% |  |
| Brc1cnc2ccccc2c1N1CCCCC1 | -5.44% |  |
| Cc1ccc(-c2csc(NCCc3nc4cc(Cl)c(Cl)cc4n3CCOCCO)n2)cc1 | -19.6% |  |
| COc1ccc(N2CCN(C(=O)CCNC(=O)c3ccc(Br)cc3)CC2)cc1 | -26.5% |  |
| Cc1cccc(C=CC(=O)c2ccc(Cl)cc2)c1 | -8.79% |  |
| CCCCNC(=O)CSc1nc2n[nH]c(C)c2c(=N)n1-c1cccc(Cl)c1C |  | 15.8 µM (active) |
| CCCC(CNC(=O)COC(=O)C1=NNC(=O)CC1)c1ccc(Cl)cc1Cl (configuration not stated) | 2.1% |  |
| COc1ccc(C(=O)C[n+]2ccc(N)c(C)c2C)cc1 |  | 2.24 µM (active) |
| CC(C)c1ccc(/C=C/C(=O)NCCCN2CCOCC2)cc1 | 18.6% |  |
| Cc1cccc(-c2oc3ccc(-c4ccc5c(c4)OCO5)cc3c2C#Cc2cncn2C)c1 | 4.36% |  |
| CCN(CC)CCCNC(=O)c1cn(C)c2ccc(S(=O)(=O)N(C)C3CCCCC3)cc2c1=O | -9.03% |  |
